# Where a chain is given by its changes, count along the chain named.
# How the values were obtained:
# Assay in all cases: PBM; 200 nM protein, PBS
# Conditions in all cases: dsDNA, one strand shown
# NKX2-4 [1] = target: T1, NKX2-4 (Homo sapiens, UniProt Q9H2Z4 175-261, P217L)
# T1 sequence: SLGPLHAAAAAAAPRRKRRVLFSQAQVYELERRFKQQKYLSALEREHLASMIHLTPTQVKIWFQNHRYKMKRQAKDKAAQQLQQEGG
# NKX2-4 [2] = target: T2, NKX2-4 (Homo sapiens, UniProt Q9H2Z4 175-261, T231S)
# T2 sequence: T1 sequence with L43P, T57S
# NKX2-4 [3] = target: T3, NKX2-4 (Homo sapiens, UniProt Q9H2Z4 175-261)
# T3 sequence: T1 sequence with L43P
# NKX2-4 [4] = target: T4, NKX2-4 (Homo sapiens, UniProt Q9H2Z4 175-261, R246Q)
# T4 sequence: T1 sequence with L43P, R72Q
# NKX2-6 [5] = target: T5, NKX2-6 (Homo sapiens, UniProt A6NCS4 118-204, R150C)
# T5 sequence: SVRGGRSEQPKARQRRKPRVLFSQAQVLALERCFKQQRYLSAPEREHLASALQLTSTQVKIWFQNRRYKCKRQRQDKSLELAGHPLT
# PROP1 [6] = target: PROP1 (Homo sapiens, UniProt O75360 56-141)
# Sequence of PROP1 (Homo sapiens, UniProt O75360 56-141) (O75360 56-141): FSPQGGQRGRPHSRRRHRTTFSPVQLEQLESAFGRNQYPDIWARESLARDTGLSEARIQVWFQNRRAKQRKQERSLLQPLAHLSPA
# PROP1 [7] = target: PROP1 (Homo sapiens, UniProt O75360 56-141, R99H)
# Sequence of PROP1 (Homo sapiens, UniProt O75360 56-141, R99H) (O75360 56-141 R99H): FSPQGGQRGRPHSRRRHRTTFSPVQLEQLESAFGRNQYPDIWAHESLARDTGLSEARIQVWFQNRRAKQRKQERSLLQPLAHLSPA
# PROP1 [8] = target: PROP1 (Homo sapiens, UniProt O75360 56-141, F88S)
# Sequence of PROP1 (Homo sapiens, UniProt O75360 56-141, F88S) (O75360 56-141 F88S): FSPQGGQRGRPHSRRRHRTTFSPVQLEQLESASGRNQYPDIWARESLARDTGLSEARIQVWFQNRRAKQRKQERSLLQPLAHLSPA
# NKX2-6 [9] = target: T6, NKX2-6 (Homo sapiens, UniProt A6NCS4 118-204, F151L)
# T6 sequence: T5 sequence with C33R, F34L
# NKX3-2 [10] = target: NKX3-2 (Homo sapiens, UniProt P78367 192-278, P234S)
# Sequence of NKX3-2 (Homo sapiens, UniProt P78367 192-278, P234S) (P78367 192-278 P234S): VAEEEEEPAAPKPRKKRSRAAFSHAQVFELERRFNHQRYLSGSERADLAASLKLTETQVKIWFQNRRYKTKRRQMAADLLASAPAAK
# NKX3-2 [11] = target: NKX3-2 (Homo sapiens, UniProt P78367 192-278)
# Sequence of NKX3-2 (Homo sapiens, UniProt P78367 192-278) (P78367 192-278): as the sequence (P78367 192-278 P234S) above, with S43P counted along it
# VENTX = target: T7, VENTX (Homo sapiens, UniProt O95231 78-163, R121Q)
# T7 sequence: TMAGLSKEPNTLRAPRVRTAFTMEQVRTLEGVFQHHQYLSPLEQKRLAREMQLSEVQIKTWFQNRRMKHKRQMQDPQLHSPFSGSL
# VAX1 [12] = target: VAX1 (Homo sapiens, UniProt Q5SQQ9 86-172)
# Sequence of VAX1 (Homo sapiens, UniProt Q5SQQ9 86-172) (Q5SQQ9 86-172): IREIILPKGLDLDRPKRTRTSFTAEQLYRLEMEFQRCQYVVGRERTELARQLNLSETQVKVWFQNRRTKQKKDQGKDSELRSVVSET
# VAX1 [13] = target: VAX1 (Homo sapiens, UniProt Q5SQQ9 86-172, T142I)
# Sequence of VAX1 (Homo sapiens, UniProt Q5SQQ9 86-172, T142I) (Q5SQQ9 86-172 T142I): as the sequence (Q5SQQ9 86-172) above, with T57I counted along it
# VAX1 [14] = target: VAX1 (Homo sapiens, UniProt Q5SQQ9 86-172, K157R)
# Sequence of VAX1 (Homo sapiens, UniProt Q5SQQ9 86-172, K157R) (Q5SQQ9 86-172 K157R): as the sequence (Q5SQQ9 86-172) above, with K72R counted along it
# NKX2-6 [15] = target: T8, NKX2-6 (Homo sapiens, UniProt A6NCS4 118-204)
# T8 sequence: T5 sequence with C33R
sequence,measurement,setting,value
GTGGCCAC,binding signal,NKX2-4 [1],"10.2 upbm affinity estimate (log intensity, higher = more binding, comparable within an allelic series)"
same,binding signal,NKX2-4 [2],"10.2 upbm affinity estimate (log intensity, higher = more binding, comparable within an allelic series)"
same,binding signal,NKX2-4 [3],"10.2 upbm affinity estimate (log intensity, higher = more binding, comparable within an allelic series)"
same,binding signal,NKX2-4 [4],"10.3 upbm affinity estimate (log intensity, higher = more binding, comparable within an allelic series)"
ACAAGTAC,binding signal,NKX2-4 [1],"12.5 upbm affinity estimate (log intensity, higher = more binding, comparable within an allelic series)"
same,binding signal,NKX2-4 [2],"12.9 upbm affinity estimate (log intensity, higher = more binding, comparable within an allelic series)"
same,binding signal,NKX2-6 [5],"11.6 upbm affinity estimate (log intensity, higher = more binding, comparable within an allelic series)"
same,binding signal,NKX2-4 [4],"12.9 upbm affinity estimate (log intensity, higher = more binding, comparable within an allelic series)"
CCCGGTGC,binding signal,NKX2-4 [1],"9.16 upbm affinity estimate (log intensity, higher = more binding, comparable within an allelic series)"
same,binding signal,NKX2-4 [2],"9.15 upbm affinity estimate (log intensity, higher = more binding, comparable within an allelic series)"
same,binding signal,NKX2-4 [3],"9.25 upbm affinity estimate (log intensity, higher = more binding, comparable within an allelic series)"
same,binding signal,NKX2-4 [4],"9.25 upbm affinity estimate (log intensity, higher = more binding, comparable within an allelic series)"
same,binding signal,PROP1 [6],"6.92 upbm affinity estimate (log intensity, higher = more binding, comparable within an allelic series)"
same,binding signal,PROP1 [7],"6.73 upbm affinity estimate (log intensity, higher = more binding, comparable within an allelic series)"
same,binding signal,PROP1 [8],"6.51 upbm affinity estimate (log intensity, higher = more binding, comparable within an allelic series)"
ACACTCAA,binding signal,NKX2-4 [1],"12.5 upbm affinity estimate (log intensity, higher = more binding, comparable within an allelic series)"
same,binding signal,NKX2-4 [2],"12.8 upbm affinity estimate (log intensity, higher = more binding, comparable within an allelic series)"
same,binding signal,NKX2-4 [3],"12.3 upbm affinity estimate (log intensity, higher = more binding, comparable within an allelic series)"
same,binding signal,NKX2-4 [4],"12.8 upbm affinity estimate (log intensity, higher = more binding, comparable within an allelic series)"
same,binding signal,NKX2-6 [9],"10.6 upbm affinity estimate (log intensity, higher = more binding, comparable within an allelic series)"
AGTATCTC,binding signal,NKX2-4 [1],"11.5 upbm affinity estimate (log intensity, higher = more binding, comparable within an allelic series)"
same,binding signal,NKX2-4 [3],"11.4 upbm affinity estimate (log intensity, higher = more binding, comparable within an allelic series)"
same,binding signal,NKX2-4 [4],"11.6 upbm affinity estimate (log intensity, higher = more binding, comparable within an allelic series)"
CTGAAAAG,binding signal,NKX2-4 [1],"11 upbm affinity estimate (log intensity, higher = more binding, comparable within an allelic series)"
same,binding signal,NKX2-4 [3],"10.8 upbm affinity estimate (log intensity, higher = more binding, comparable within an allelic series)"
same,binding signal,NKX2-4 [4],"11.1 upbm affinity estimate (log intensity, higher = more binding, comparable within an allelic series)"
GGTACTCA,binding signal,NKX2-4 [1],"12.5 upbm affinity estimate (log intensity, higher = more binding, comparable within an allelic series)"
same,binding signal,NKX2-4 [2],"12.9 upbm affinity estimate (log intensity, higher = more binding, comparable within an allelic series)"
same,binding signal,NKX2-4 [3],"12.4 upbm affinity estimate (log intensity, higher = more binding, comparable within an allelic series)"
same,binding signal,NKX2-4 [4],"12.9 upbm affinity estimate (log intensity, higher = more binding, comparable within an allelic series)"
same,binding signal,NKX3-2 [10],"12.5 upbm affinity estimate (log intensity, higher = more binding, comparable within an allelic series)"
same,binding signal,NKX3-2 [11],"12.6 upbm affinity estimate (log intensity, higher = more binding, comparable within an allelic series)"
CTAATGGA,binding signal,VENTX,"11.7 upbm affinity estimate (log intensity, higher = more binding, comparable within an allelic series)"
CGCCACAA,binding signal,NKX2-4 [1],"9.76 upbm affinity estimate (log intensity, higher = more binding, comparable within an allelic series)"
same,binding signal,NKX2-4 [2],"9.79 upbm affinity estimate (log intensity, higher = more binding, comparable within an allelic series)"
same,binding signal,NKX2-4 [3],"9.73 upbm affinity estimate (log intensity, higher = more binding, comparable within an allelic series)"
same,binding signal,NKX2-4 [4],"9.79 upbm affinity estimate (log intensity, higher = more binding, comparable within an allelic series)"
CACCCGTA,binding signal,NKX2-4 [1],"9.75 upbm affinity estimate (log intensity, higher = more binding, comparable within an allelic series)"
same,binding signal,NKX2-4 [2],"9.83 upbm affinity estimate (log intensity, higher = more binding, comparable within an allelic series)"
same,binding signal,NKX2-4 [3],"9.77 upbm affinity estimate (log intensity, higher = more binding, comparable within an allelic series)"
same,binding signal,NKX2-4 [4],"9.74 upbm affinity estimate (log intensity, higher = more binding, comparable within an allelic series)"
ACTATAAG,binding signal,NKX2-4 [1],"11.5 upbm affinity estimate (log intensity, higher = more binding, comparable within an allelic series)"
same,binding signal,NKX2-4 [3],"11.4 upbm affinity estimate (log intensity, higher = more binding, comparable within an allelic series)"
same,binding signal,NKX2-4 [4],"11.8 upbm affinity estimate (log intensity, higher = more binding, comparable within an allelic series)"
CACGCACG,binding signal,NKX2-4 [1],"9.72 upbm affinity estimate (log intensity, higher = more binding, comparable within an allelic series)"
same,binding signal,NKX2-4 [2],"9.75 upbm affinity estimate (log intensity, higher = more binding, comparable within an allelic series)"
same,binding signal,NKX2-4 [3],"9.72 upbm affinity estimate (log intensity, higher = more binding, comparable within an allelic series)"
same,binding signal,NKX2-4 [4],"9.75 upbm affinity estimate (log intensity, higher = more binding, comparable within an allelic series)"
CTCAAGAG,binding signal,NKX2-4 [1],"12.4 upbm affinity estimate (log intensity, higher = more binding, comparable within an allelic series)"
same,binding signal,NKX2-4 [2],"12.8 upbm affinity estimate (log intensity, higher = more binding, comparable within an allelic series)"
same,binding signal,NKX2-4 [3],"12.3 upbm affinity estimate (log intensity, higher = more binding, comparable within an allelic series)"
same,binding signal,NKX2-4 [4],"13 upbm affinity estimate (log intensity, higher = more binding, comparable within an allelic series)"
ACTCTTAT,binding signal,NKX2-4 [1],"12.2 upbm affinity estimate (log intensity, higher = more binding, comparable within an allelic series)"
same,binding signal,NKX2-4 [2],"12.5 upbm affinity estimate (log intensity, higher = more binding, comparable within an allelic series)"
same,binding signal,NKX2-4 [3],"12.1 upbm affinity estimate (log intensity, higher = more binding, comparable within an allelic series)"
same,binding signal,NKX2-4 [4],"12.5 upbm affinity estimate (log intensity, higher = more binding, comparable within an allelic series)"
CACTTCAC,binding signal,NKX2-4 [1],"12.5 upbm affinity estimate (log intensity, higher = more binding, comparable within an allelic series)"
same,binding signal,NKX2-4 [2],"12.8 upbm affinity estimate (log intensity, higher = more binding, comparable within an allelic series)"
same,binding signal,NKX2-4 [3],"12.3 upbm affinity estimate (log intensity, higher = more binding, comparable within an allelic series)"
same,binding signal,NKX2-4 [4],"12.9 upbm affinity estimate (log intensity, higher = more binding, comparable within an allelic series)"
same,binding signal,NKX2-6 [9],"10.7 upbm affinity estimate (log intensity, higher = more binding, comparable within an allelic series)"
GCACTCAA,binding signal,NKX2-4 [1],"12.5 upbm affinity estimate (log intensity, higher = more binding, comparable within an allelic series)"
same,binding signal,NKX2-4 [2],"12.9 upbm affinity estimate (log intensity, higher = more binding, comparable within an allelic series)"
same,binding signal,NKX2-4 [3],"12.4 upbm affinity estimate (log intensity, higher = more binding, comparable within an allelic series)"
same,binding signal,NKX2-4 [4],"13 upbm affinity estimate (log intensity, higher = more binding, comparable within an allelic series)"
CCCGGCAG,binding signal,NKX2-4 [1],"9.62 upbm affinity estimate (log intensity, higher = more binding, comparable within an allelic series)"
same,binding signal,NKX2-4 [2],"9.52 upbm affinity estimate (log intensity, higher = more binding, comparable within an allelic series)"
same,binding signal,NKX2-4 [3],"9.63 upbm affinity estimate (log intensity, higher = more binding, comparable within an allelic series)"
same,binding signal,NKX2-4 [4],"9.61 upbm affinity estimate (log intensity, higher = more binding, comparable within an allelic series)"
same,binding signal,VAX1 [12],"7.23 upbm affinity estimate (log intensity, higher = more binding, comparable within an allelic series)"
same,binding signal,VAX1 [13],"7.18 upbm affinity estimate (log intensity, higher = more binding, comparable within an allelic series)"
same,binding signal,VAX1 [14],"7.28 upbm affinity estimate (log intensity, higher = more binding, comparable within an allelic series)"
AAGTGGAA,binding signal,NKX2-4 [1],"12.4 upbm affinity estimate (log intensity, higher = more binding, comparable within an allelic series)"
same,binding signal,NKX2-6 [5],"11.6 upbm affinity estimate (log intensity, higher = more binding, comparable within an allelic series)"
same,binding signal,NKX2-6 [15],"13.3 upbm affinity estimate (log intensity, higher = more binding, comparable within an allelic series)"
same,binding signal,NKX2-4 [4],"12.9 upbm affinity estimate (log intensity, higher = more binding, comparable within an allelic series)"
same,binding signal,NKX2-6 [9],"10.6 upbm affinity estimate (log intensity, higher = more binding, comparable within an allelic series)"
GAACTGGC,binding signal,NKX2-4 [1],"9.51 upbm affinity estimate (log intensity, higher = more binding, comparable within an allelic series)"
same,binding signal,NKX2-4 [2],"9.49 upbm affinity estimate (log intensity, higher = more binding, comparable within an allelic series)"
same,binding signal,NKX2-4 [3],"9.54 upbm affinity estimate (log intensity, higher = more binding, comparable within an allelic series)"
same,binding signal,NKX2-4 [4],"9.65 upbm affinity estimate (log intensity, higher = more binding, comparable within an allelic series)"
ATCCACTC,binding signal,NKX2-4 [1],"12.4 upbm affinity estimate (log intensity, higher = more binding, comparable within an allelic series)"
same,binding signal,NKX3-2 [10],"12.5 upbm affinity estimate (log intensity, higher = more binding, comparable within an allelic series)"
ACCACTCA,binding signal,NKX2-4 [1],"12.4 upbm affinity estimate (log intensity, higher = more binding, comparable within an allelic series)"
same,binding signal,NKX2-4 [2],"12.8 upbm affinity estimate (log intensity, higher = more binding, comparable within an allelic series)"
same,binding signal,NKX2-4 [3],"12.3 upbm affinity estimate (log intensity, higher = more binding, comparable within an allelic series)"
same,binding signal,NKX2-4 [4],"12.8 upbm affinity estimate (log intensity, higher = more binding, comparable within an allelic series)"
same,binding signal,NKX3-2 [10],"12.5 upbm affinity estimate (log intensity, higher = more binding, comparable within an allelic series)"
same,binding signal,NKX3-2 [11],"12.6 upbm affinity estimate (log intensity, higher = more binding, comparable within an allelic series)"
